In PubChem BioAssay (NCI) one finds growth data, which are given here for eight molecules.

The panel holds about 83,000 compounds, 20% with a hit somewhere; the sample as a whole holds those more often.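 A percent growth of 40 corresponds to 60% growth inhibition; 0 means no net growth; -100 means all cells died. Active threshold: below 10.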 Unmarked numbers belong to inactive results. Calls of active or inactive are those of the source.

Assay in all cases: NCI-60 one-dose screen, 48 h (100 = growth as untreated, 0 = no growth, -100 = all killed)
For one assay, the system named is HCT-15 colon. Particulars: 10 µM unless noted.
For another assay, the system named is HT29 colon. Conditions: 10 µM unless noted.
The test system of the next assay is SNB-75 CNS. Particulars: 10 µM unless noted.
The test system of the next assay is SNB-19 CNS. Particulars: 10 µM unless noted.
The subject of a further assay is U251 CNS. Conditions: 10 µM unless noted.
Another assay has as its system SK-MEL-5 melanoma. Particulars: 10 µM unless noted.
A further assay deals with UACC-62 melanoma. Particulars: 10 µM unless noted.
The subject of the next assay is LOX IMVI melanoma. Particulars: 10 µM unless noted.
The subject of another assay is SK-MEL-28 melanoma. Conditions: 10 µM unless noted.
The test system of a further assay is EKVX NSCLC. Conditions: 10 µM.
The next assay deals with SN12C renal. Conditions: 10 µM unless noted.
Another assay has as its system UO-31 renal. Conditions: 10 µM unless noted.
In a further assay the test system is TK-10 renal. Particulars: 10 µM unless noted.
In the next assay the test system is ACHN renal. Conditions: 10 µM unless noted.
The next assay relates to CAKI-1 renal. Particulars: 10 µM unless noted.
The next assay has as its system A498 renal. Particulars: 10 µM unless noted.
The next assay deals with MOLT-4 leukemia. Conditions: 10 µM unless noted.
In the next assay the test system is SK-MEL-2 melanoma. Particulars: 10 µM unless noted.
A further assay has as its system CCRF-CEM leukemia. Conditions: 10 µM.
The test system of another assay is PC-3 prostate. Conditions: 10 µM unless noted.

In the case of `O=C(Nc1ccc(-n2cc(-c3ccncc3)c(-c3ccc(Cl)c(O)c3)n2)cc1)c1cc(Cl)cc(Cl)c1`, the growth with HCT-15 colon is 11.1%; with HT29 colon, 1.94% (active); with SNB-75 CNS it was 16.4%; in the assay on SNB-19 CNS, 72.4%; in the assay with U251 CNS, 41.9%; in the assay with SK-MEL-5 melanoma it was -85.1% (active). In addition, the growth is 39.2% in the assay with UACC-62 melanoma; 40.3% in the assay on LOX IMVI melanoma; 29.7% with SK-MEL-28 melanoma; 75.7% in the assay on EKVX NSCLC; 70.2% with SN12C renal; 12.3% in the assay with UO-31 renal. The growth was 61.3% in the assay with TK-10 renal; 57.3% in the assay with ACHN renal; -32.1% (active) with CAKI-1 renal; 95.9% in the assay with A498 renal; 24.3% in the assay with MOLT-4 leukemia.
In the case of `O=C(/C=C/c1cccc(O)c1)c1cccc(-n2cc(-c3ccc(Cl)cc3)[nH]c2=O)c1`, the growth with HCT-15 colon is -22.9% (active); in the assay with HT29 colon, -10.1% (active); in the assay on SNB-75 CNS, 0.636% (active); in the assay on SNB-19 CNS it was -10.6% (active); with U251 CNS, -87.9% (active); in the assay with SK-MEL-5 melanoma it was -0.458% (active). For the same molecule, the growth with UACC-62 melanoma is 5.09% (active); in the assay with LOX IMVI melanoma, -92.1% (active); in the assay on SK-MEL-28 melanoma, -86.4% (active); with SK-MEL-2 melanoma, -45.5% (active); in the assay on EKVX NSCLC, 1.79% (active); in the assay on SN12C renal it was -47% (active). Further, the growth with UO-31 renal was -78.3% (active); in the assay with ACHN renal, -80.6% (active); in the assay on CAKI-1 renal it was -53.9% (active); in the assay with A498 renal, 61.7%; in the assay with CCRF-CEM leukemia, -4.75% (active); with MOLT-4 leukemia it was -29% (active).
Take `O=C(Nc1ccc(-n2cc(-c3ccncc3)c(-c3ccc(Cl)c(O)c3)n2)cc1)Nc1ccc(Cl)c(C(F)(F)F)c1`: the growth with HCT-15 colon is 2.66% (active); with HT29 colon, -92.4% (active); with SNB-75 CNS it was -11.6% (active); with SNB-19 CNS it was 27.4%; in the assay on U251 CNS, -31.4% (active); in the assay on SK-MEL-5 melanoma, -89.4% (active). The growth in the assay on UACC-62 melanoma was -25% (active); in the assay with LOX IMVI melanoma, 5.17% (active); in the assay with SK-MEL-28 melanoma it was -28.3% (active); in the assay with EKVX NSCLC, 1.43% (active); in the assay with SN12C renal, 31.1%; in the assay with UO-31 renal, -32.6% (active). The growth is -12.1% (active) in the assay on TK-10 renal, 2.3% (active) in the assay with ACHN renal, 63.6% in the assay on A498 renal and -1.95% (active) in the assay with MOLT-4 leukemia.
As for `CNc1nc2ncn(C)c2c(=O)[nH]1`, the growth in the assay with HCT-15 colon is 74%; in the assay with HT29 colon, 98%; in the assay on SNB-75 CNS, 81.3%; with SNB-19 CNS, 113%; with U251 CNS it was 97.3%; in the assay with PC-3 prostate, 100%. The growth was 78.3% with UACC-62 melanoma; 71.6% with LOX IMVI melanoma; 103% in the assay with SK-MEL-28 melanoma; 94.3% with SK-MEL-2 melanoma; 92% with SN12C renal; 83.3% with UO-31 renal. The growth with TK-10 renal was 84.1%; with ACHN renal, 71.5%; in the assay with CAKI-1 renal it was 84.1%; in the assay with A498 renal, 96.4%; in the assay with MOLT-4 leukemia, 94.8%.
Consider `C=CC1CN2CCC1CC2C(O)c1ccnc2ccc(OC)cc12` (stereo not given), for which the growth with HCT-15 colon is 104%; with HT29 colon it was 98.6%; with SNB-75 CNS, 78.2%; in the assay with SNB-19 CNS, 96.1%; with U251 CNS it was 103%; in the assay on SK-MEL-5 melanoma, 97.9%. In addition, the growth in the assay on UACC-62 melanoma is 100%; in the assay on LOX IMVI melanoma it was 93.3%; in the assay with SK-MEL-28 melanoma, 115%; in the assay on SK-MEL-2 melanoma it was 2.09% (active); in the assay on EKVX NSCLC, 102%; in the assay on SN12C renal, 98.7%. The growth in the assay on UO-31 renal is 60.2%; with TK-10 renal, 108%; with ACHN renal, 97.9%; with CAKI-1 renal it was 103%; in the assay on A498 renal it was 108%; with CCRF-CEM leukemia, 106%. For the same molecule, the growth in the assay on MOLT-4 leukemia is 106%.
`C/C=C/C/C=C/[C@H](C)C[C@H](O)[C@@H]1C[C@@H]2O[C@H]2/C=C/[C@H](O)[C@@H](O)/C=C/C[C@H](C)CC(=O)O1`: the growth with HCT-15 colon is 66.1%; in the assay on HT29 colon it was 68.4%; in the assay with SNB-75 CNS it was 90.9%; in the assay on SNB-19 CNS it was 97.4%; with U251 CNS, 87.4%; in the assay with PC-3 prostate, 115%. Besides, the growth in the assay on UACC-62 melanoma is 71.3%; with LOX IMVI melanoma it was 88.3%; with SK-MEL-28 melanoma, 101%; in the assay on EKVX NSCLC, 121%; in the assay with SN12C renal, 79.1%; in the assay with UO-31 renal it was 56.9%. The growth in the assay on TK-10 renal is 42.8%; with ACHN renal it was 77.5%; in the assay with A498 renal, 115%; in the assay on CCRF-CEM leukemia, 51.3%; in the assay with MOLT-4 leukemia, 81.5%.
Turning to `COC(=O)[C@@H]1[C@H](O)[C@H](C)[C@H](O)[C@H](C)/C=C\C=C(C)C(=O)Nc2c(C)c(OC(C)=O)c3c(c2O)C(=O)C(C)=C2OCOC(=C23)C(C)=C[C@@](C)(O)[C@H](O)[C@@H](C)[C@H]1OC(C)=O`, the growth with HCT-15 colon is 118%; in the assay with HT29 colon, 110%; in the assay on SNB-75 CNS, 86.6%; in the assay with SNB-19 CNS, 113%; in the assay on U251 CNS, 111%; in the assay on SK-MEL-5 melanoma it was 103%. The growth in the assay with UACC-62 melanoma is 113%; with LOX IMVI melanoma it was 104%; in the assay on SK-MEL-28 melanoma, 138%; with SK-MEL-2 melanoma, 8.13% (active); in the assay on EKVX NSCLC, 112%; in the assay on SN12C renal, 112%. In addition, the growth in the assay with UO-31 renal is 101%; with TK-10 renal it was 73.5%; with ACHN renal, 122%; in the assay with CAKI-1 renal it was 116%; with A498 renal, 141%; with CCRF-CEM leukemia, 99.3%. Further, the growth with MOLT-4 leukemia is 87.6%.
As to `CCOC(=O)C1C(=O)C(=O)N(C(C)C)C1C(=O)OCC` (stereo not given), the growth was 94.1% with HCT-15 colon; 98.2% in the assay on HT29 colon; 85.9% in the assay on SNB-75 CNS; 97.3% in the assay with SNB-19 CNS; 107% with U251 CNS; 97.8% in the assay with PC-3 prostate. For the same molecule, the growth was 96.4% in the assay on UACC-62 melanoma; 102% in the assay on LOX IMVI melanoma; 108% with SK-MEL-28 melanoma; 113% in the assay with SK-MEL-2 melanoma; 106% with EKVX NSCLC; 86.2% with UO-31 renal. Also, the growth with TK-10 renal is 99.1%; with ACHN renal, 94.3%; with CAKI-1 renal, 105%; with CCRF-CEM leukemia, 110%; with MOLT-4 leukemia, 122%.
